Lassa entry inh – Lassa virus entry inhibition; Lassa virus pseudotype entry inhibition, cell reporter; Potency, µM (doses to about 37.9 µM), without a hit: at the top dose activity change, negative = inhibition, most hits filed as inhibitors; actives 1.2% (n = 300,000); calls by dose curve; tested in HEK293 cells; note: potency is the fitted concentration of half-maximal effect; nearly all actives have a fitted effect of over 50% in size
HCMV inh – inhibitors of human cytomegalovirus; HFF cells, HCMV-luciferase reporter, 72 h; active compounds read low; activity change, negative = inhibition, % at 57.5 µM; actives 4.5% (n = 410,000); AID 1259415; in the data active = activity change below about -60%; inconclusive = no clear call, values can overlap the other calls; inactive = above about -39%
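Luciferase read-out from HCMV-luciferase-infected HFFs (MOI 1 PFU/cell) 72 h post infection at 37C; compounds added after 16 h cell attachment; activity normalized between buffer-only basal and Salinomycin (10uM) inhibitor controls.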
Marburg entry inh – Marburg virus entry inhibition; Marburg virus pseudotyped entry inhibition, cell reporter; Potency, µM (top dose mostly 37.8 µM), without a hit: top-dose activity change, negative = inhibition, usual class: inhibitors; actives 1.8% (n = 300,000); AID 540276; calls by dose curve; tested in HEK293 cells; note: potency is the fitted concentration of half-maximal effect
FMDV inh – blocks foot and mouth disease virus; FMDV antiviral cell-based qHTS; Potency, µM (top dose mostly 57.9 µM), for the others: at the highest dose activity change, negative = inhibition, hits mostly inhibitors; actives 1.2% (n = 410,000); AID 1159524; calls by dose curve; tested in HEK293T cells; note: read-out not given here; potency is the fitted concentration of half-maximal effect; nearly all actives have a fitted effect of over 45% in size
The depositor's hits bear a star; ? = inconclusive; / = no result shown; [ ] = remark or other dose. Rows were chosen to be rich in hits. Some 6.2% of all compounds tested hit in one or more screens of this group. % is set by controls: 0 for no effect and ±100 for the full control effect.

SMILES	Lassa entry inh	HCMV inh	Marburg entry inh	FMDV inh
Cc1ccc2nc(NC(=O)c3nc(SCc4ccccc4C)ncc3Cl)sc2c1	11.5%[46.1 µM]	-2.4	1.0%[46.1 µM]	6.2%
O=C(Nc1ccc2nc(SCC(=O)N3CCc4ccccc43)sc2c1)c1ccc(Cl)cc1	?	-93.1*	6.9%[46.1 µM]	5.6%
CC(=NNc1cc(C)c2ccccc2n1)c1ccccn1	/	-97.8*	/	/
COc1ccc(N2CCN(C(=O)CCc3c[nH]c4ccccc34)CC2)cc1	?	-8.5	-4.8%[46.1 µM]	10.8%
CCOC(=O)N1CCN(Cc2nc3cc(NC(=O)CC(C)C)ccc3n2C)CC1	/	34.0	/	-9.4%
O=C(Nc1nnc(SCc2ccc(F)cc2)s1)c1ccccn1	?	-98.5*	?	-9.6%
CC(=O)Nc1ccc(C(=O)N2CCCc3ccccc32)cc1	-0.5%	25.6	29.3%	7.8%
COc1ccc(CN2CCN(c3ccccc3)CC2)c(C)c1C	10.3µM*	-19.0	?	-15.9%
CCN1CCCc2cc(CN(CCN3CCOCC3)C(=S)Nc3cccc(C)c3)ccc21	?	-65.1*	?	-6.9%
O=C1Nc2ccccc2NC(c2cccc(Br)c2)=C1N(C(=O)C(=O)c1cccs1)c1ccccc1	/	-88.2*	/	/
COc1ccccc1N(CC(=O)NCc1ccco1)S(C)(=O)=O	1.5%	1.4	?	-7.5%
CC(C)(C)CC(=O)Nc1ccccc1N1CCN(c2ccccc2)CC1	?	-8.7	?	-8.6%
COC(=O)N1CCC2(CCN(C(=O)Nc3ccccc3)CC2)CC1	/	/	/	10.1%
CC(C)C[C@H]1CN(CCCC[C@H]2CNC(=O)C(=O)N2CCC2CCCCC2)C(=O)C(=O)N1CCC1CCCCC1	/	-108.2*	/	35.5µM*
COCCCNC(=O)Cn1cnc2c(NCc3ccccc3)ncnc21	/	8.4	/	-12.9%
Cc1cc(C)c(S(=O)(=O)NCc2ccc3c(c2)CCN3C(=O)c2ccccc2)c(C)c1	5.6%[46.1 µM]	-60.3*	/	?
CC(C)C(=O)NCCc1nc(-c2ccccc2Cl)no1	/	-60.0*	/	-4.4%
Cc1cccc(C)c1OCC(=O)Nc1nonc1-c1ccc(Br)cc1	?	-18.5	0.2%[46.1 µM]	-4.3%
O=C(Nc1ccccc1)c1nc2ccccc2s1	11.2µM*	161.1	?	-1.2%
COCCNC(=S)N1CCC(C(=O)c2ccc(C)cc2)CC1	/	-17.2	/	-15.9%
COc1ccc(C(=O)Nc2cc3c(cc2OC)CCCC3)cc1Br	32.4%	-17.5	?	-14.5%
Cc1ccc(Oc2ccc(OCC(=O)NC(CC(C)C)C(=O)O)cc2)cc1 (centres undefined)	0.0%	-64.9*	?	1.8%
COc1ccc(/C(N)=N/OC(=O)C2CCC(=O)N2S(=O)(=O)c2ccc(C)cc2)cc1OC (centres undefined)	-1.5%	-87.4*	8.2%	-29.7%
Cn1nc(C(F)(F)F)c2cc(C(=O)Nc3ccc(F)c(Cl)c3)sc21	?	-75.3*	?	?
Cc1[nH]c2ccccc2c1C(=O)CSC(=S)N1CCN(C)CC1	/	-62.1*	/	41.0%
SMILES	Lassa entry inh	HCMV inh	Marburg entry inh	FMDV inh
COc1ccc(CN(C)CC(=O)Nc2cccc3ccccc23)cc1F	2.3%[46.1 µM]	17.6	?	2.7%
O=C(c1cc2ccc3cccnc3c2[nH]1)N1CCCCC1	4.9%[46.1 µM]	-67.2*	/	-48.9%
CC(C)C[C@H]1CN([C@@H](Cc2ccc(O)cc2)CN2CCC[C@@H]2CN2C(=O)C(=O)NC[C@@H]2Cc2ccccc2)C(=O)C(=O)N1CC1CCCCCC1	/	-65.0*	/	9.2%
COc1cc(SC)ccc1C(=O)N(C)Cc1ccccc1	-8.8%	-12.4	11.0%	44.1%
Cc1ccc(NC(=S)Nc2ccc(C(C)C)cc2)cc1S(=O)(=O)N1CCCCCC1	?	-99.0*	?	0.0%
CCOC(=O)C(C)(C)NS(=O)(=O)c1ccc(Cl)c([N+](=O)[O-])c1	11.3%	11.2	?	-7.7%
O=C1CC(c2ccccc2)NC(=O)N1 (centres undefined)	-3.3%	-99.0*	-3.3%	-4.7%
Cc1ccccc1NC(=O)C1CCN(c2cc(-c3ccccc3)nc3ncnn23)CC1	?	?	?	35.5µM*
Cc1noc(C)c1S(=O)(=O)N1CCC(C(=O)N2CCN(c3cccc(C(F)(F)F)c3)CC2)CC1	1.1%[46.1 µM]	?	2.3%[46.1 µM]	?
